Values without a mark were called inactive. The rule behind the calls is not given here.
Molecular target: Pantothenate synthetase (Mycobacterium tuberculosis (strain ATCC 25618 / H37Rv)) (UniProt P9WIL5)
Assay: Coupled enzyme confirmation of inhibitors against recombinant Mtb PanC (AID 375);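 note: 0% = full reaction with vehicle and 100% = no enzyme background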
Conditions: coupled enzyme assay; at 10 µM, hits give high values

Chain of Pantothenate synthetase (Mycobacterium tuberculosis (strain ATCC 25618 / H37Rv)) (P9WIL5 whole entry, looked up): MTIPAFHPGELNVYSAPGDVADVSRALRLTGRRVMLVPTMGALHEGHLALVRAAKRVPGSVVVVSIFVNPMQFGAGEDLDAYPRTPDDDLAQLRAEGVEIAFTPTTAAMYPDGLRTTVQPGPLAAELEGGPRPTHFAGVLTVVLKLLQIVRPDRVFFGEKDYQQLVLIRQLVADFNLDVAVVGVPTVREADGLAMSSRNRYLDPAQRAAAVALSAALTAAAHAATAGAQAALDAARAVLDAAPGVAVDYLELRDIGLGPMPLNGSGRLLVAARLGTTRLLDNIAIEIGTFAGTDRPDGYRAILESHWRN

Point of comparison: `C=CCSc1nc2sc(C)c(C)c2c(=O)[nH]1`, inhibition 10%. Against it:
- CC(=O)C1=C(C)NC(SCSc2ccccc2)=C(C#N)C1c1cccnc1 (stereo not given) — lower, 4%
- OC(CCN1CCCC1)(c1ccccc1)C1CCCCC1 (stereo not given) — lower, 1%
- CCCS(=O)(=O)N1CCCC(C(=O)N2CCC(Cc3ccccc3)CC2)C1 (stereo not given) — lower, 0%
- COc1ccc(C2=NOC(C(=O)NCc3ccc(F)cc3)C2)cc1OC (stereo not given) — lower, 0%
- COc1cc2[nH]c(=O)n(CCCCCC(=O)NCCCN3CCCC3=O)c(=O)c2cc1OC — lower, 0%
- CC(=O)Nc1ccc(S(=O)(=O)N2CCC(c3nc4ccccc4[nH]3)CC2)cc1 — lower, 0%
- N#CCC(=O)Nc1ncn(Cc2ccccc2Cl)n1 — lower, 0%
- CN1CCN(S(=O)(=O)c2ccc(Sc3nnc(-c4cccs4)n3-c3ccccc3)nc2)CC1 — lower, 3%
- CC(=O)OC(C(=O)NC1CCCCC1)c1ccncc1 (stereo not given) — the same, 10%
- Fc1ccc(-n2c(Cc3ccccc3)nnc2SCc2nc(-c3cccs3)no2)cc1 — lower, 0%
- COc1ccccc1C(=O)N1CCCC(c2nc(-c3cc(OC)c(OC)c(OC)c3)no2)C1 (stereo not given) — lower, 0%
- O=C(Cn1nc(Cc2ccncc2)c2ccccc2c1=O)N1CCN(C(=O)c2ccco2)CC1 — lower, 0%
- COc1ccc(-n2nc(C(=O)Nc3ccc4c(c3)OCO4)c3c4ccccc4n(C)c3c2=O)cc1 — lower, 2%
- CC(C)(NC(=O)N1CCCC1)c1cccc(C(C)(C)NC(=O)N2CCCC2)c1 — lower, 0%
- Cc1cc(C)n(-c2cc(N3CCOCC3)ncn2)n1 — lower, 1%
- CCn1c(SCc2cc(=O)[nH]c3ccccc23)nc2c1c(=O)n(C)c(=O)n2C — lower, 5%
- N#Cc1cnc(SCC(=O)Nc2ccccc2C(F)(F)F)nc1N — lower, 4%
- CC(C)NCC(O)COc1cccc2[nH]ccc12 (stereo not given) — lower, 0%
- Oc1c(I)cc(Cl)c2cccnc12 — lower, 4%
- Cc1ccc(S(=O)(=O)Nc2nc3ccccc3nc2NCc2ccco2)cc1 — lower, 3%
- Cc1cccc(N2CCN(C(=O)C3CCCN(S(=O)(=O)c4cnc[nH]4)C3)CC2C)c1 (stereo not given) — lower, 0%
- O=C(COC(=O)CCOc1ccccc1)Nc1ccc(Cl)cn1 — lower, 0%
- COC(=O)c1ccc(NC(=O)C(C)N2C(=O)c3ccccc3C2=O)cc1 (stereo not given) — lower, 8%
- O=C(CCN1CCOCC1)Nc1cccc(Br)c1 — the same, 10%
- Cc1cc2cc(CCNC(=O)CC(C)C)c(=O)[nH]c2cc1C — lower, 9%
- CC(=O)c1cc(F)c(N2CCN(C(=O)Cc3ccccc3)CC2)cc1C — lower, 0%
- Nc1nc(C(=O)N2CCOCC2)nn1S(=O)(=O)c1ccc(Cl)cc1 — lower, 0%
- CCOC(=O)c1c(C)n(C)c2c(C)cc(O)c(OC(C)=O)c12 — lower, 0%
- CCOC(=O)C1CCN(c2cc(C)nc3cc(-c4cccc(F)c4)nn23)CC1 — lower, 3%
- COc1ccc(N2CCN(C(=O)CCNS(=O)(=O)c3ccc(Br)s3)CC2)cc1 — lower, 3%
- CS(=O)(=O)N1CCC(C(=O)NCCC2=CCCCC2)CC1 — lower, 6%
- CC1=C(C(=O)Nc2cccnc2)C(c2ccc(C(C)C)cc2)n2ncnc2N1 (stereo not given) — lower, 1%
- N#CC(C(=O)C1CCCCC1)c1nc2ccccc2[nH]1 (stereo not given) — lower, 0%
- CCOc1ccc(NC(=O)C2CC(=O)N(CC)C(=Nc3ccc4c(c3)OCO4)S2)cc1 (stereo not given) — lower, 3%
- O=C(Nc1ccc(Cl)cc1C(=O)Nc1ccncc1)c1ccco1 — lower, 4%
- O=C(CCCN1C(=O)c2ccccc2C1=O)Oc1ccc(F)cc1 — lower, 1%
- Cc1onc(-c2ccccc2Cl)c1C(=O)N1CCc2ccccc21 — lower, 0%
- CCn1c(SCC(=O)N2CCCc3ccccc32)nnc1-c1cccs1 — lower, 0%
- Cc1nc(N)[nH]c(=O)c1CCC(=O)OCC(C)C — lower, 0%
